Compound activity: PubChem BioAssay, several laboratories
PKA-R1A activ: activators of PKA-R1A holoenzyme, primary screen, biochemical, fluorescence polarization, Cy5-IP20, bovine R1A, mouse PKAc | PKA-R1A dissociation; scaled: DMSO 0%, 113 µM cGMP 100% | 340,000 compounds, 0.083% hits | activation, % at 11.4 µM | cAMP-dependent protein kinase type I-alpha regulatory subunit (Bos taurus) + …;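 active means percent activation above the mean of all tested compounds plus 3 SD, cut at about 19% in these data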;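 further: higher means more PKAc released from R1A so a rise in polarization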
TMEM16A act: TMEM16A chloride channel activators or potentiators, primary screen, cell-based, HTS; Anoctamin-1 (Mus musculus), Q8BHY3; HEK293 TMEM16A/YFP-H148Q/I152L, iodide quench fluorescence; active compounds read low; B-score at 10 µM; 340,000 compounds, 0.3% hits; AID 623877, 2012;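 active means fluorescence-ratio B-score plate-corrected deviation score at least 3 library SD below zero, with starting fluorescence score within 5 deviations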;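 further: channel opened by trigger with iodide after compound preincubation; score built on the fluorescence ratio of max minus min over baseline; more negative score means more quench and so TMEM16A activation or potentiation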
CHT allo act: CHT positive allosteric modulators, primary screen, cell-based, membrane potential dye, choline EC20; High affinity choline transporter 1 (Homo sapiens), Q9GZV3; CHT-expressing cells; active compounds read high; LV-AA mutant CHT in HEK293 cells; B-score at 10 µM; 310,000 compounds, 0.49% hits; AID 488977, 2010;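 active means initial fluorescence not abnormally high and integrated response B-score, plate-corrected, over 3 SD above library mean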
Target sequence (Q9GZV3 whole entry, looked up): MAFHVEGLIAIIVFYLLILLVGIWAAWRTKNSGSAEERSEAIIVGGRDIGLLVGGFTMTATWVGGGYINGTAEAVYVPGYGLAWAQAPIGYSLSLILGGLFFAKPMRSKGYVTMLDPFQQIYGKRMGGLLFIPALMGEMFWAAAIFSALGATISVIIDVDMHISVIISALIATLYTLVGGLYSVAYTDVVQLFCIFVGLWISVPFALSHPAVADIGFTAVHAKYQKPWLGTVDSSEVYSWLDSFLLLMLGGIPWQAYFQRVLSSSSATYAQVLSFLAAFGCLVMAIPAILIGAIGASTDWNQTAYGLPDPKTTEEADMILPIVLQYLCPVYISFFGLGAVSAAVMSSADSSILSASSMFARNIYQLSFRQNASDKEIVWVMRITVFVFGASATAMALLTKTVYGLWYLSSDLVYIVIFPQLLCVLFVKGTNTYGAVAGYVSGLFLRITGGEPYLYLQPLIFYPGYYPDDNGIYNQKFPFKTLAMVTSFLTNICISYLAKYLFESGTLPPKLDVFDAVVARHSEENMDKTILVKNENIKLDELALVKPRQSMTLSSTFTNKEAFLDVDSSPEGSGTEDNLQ
ANO1 block: TMEM16A chloride channel inhibitors, primary screen, cell-based, HTS. Anoctamin-1 (Mus musculus), Q8BHY3. HEK293 TMEM16A/YFP iodide influx fluorescence, ionomycin. normalized B-score (activity score, 25-100; higher = stronger inhibition) at 10 µM. 310,000 compounds, 1.2% hits. AID 588511, 2011;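 active means ratio plate-corrected score three or more library SD toward inhibition, starting fluorescence score within five deviations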;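 further: score derived from kinetic fluorescence span divided by baseline fluorescence per well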
CHT block: inhibitors of human choline transporter CHT. CHT-expressing cells, membrane potential dye, choline response; active compounds read low. B-score at 10 µM. 310,000 compounds, 0.86% hits. High affinity choline transporter 1 (Homo sapiens), Q9GZV3;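 active means B-score over 3 SD under the library average, and starting fluorescence ratio not unusually high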;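 further: choline stimulus applied at its EC90 after an EC20 pre-addition; B-score computed on integrated fluorescence ratio after choline addition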
PKA-R2B act: activators of PKA-R2B holoenzyme, primary screen, biochemical, fluorescence polarization, Cy5-IP20, human. cAMP-dependent protein kinase catalytic subunit beta (Homo sapiens) + cAMP-dependent …. PKA-R2B holoenzyme dissociation; R2B truncated from residue 108, S112A mutant; 0% DMSO only, 100% 113 µM cGMP. activation, % at 11.4 µM. 340,000 compounds, 0.079% hits. AID 504700, 2011;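 active means activation above a cutoff set at the mean over all compounds plus 3 SD, cut at about 18% in these data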;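 further: higher means more holoenzyme dissociation and a rise in polarization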
TMEM16A reconf: TMEM16A chloride channel inhibitors, confirmation, cell-based, re-confirmation; shares compounds with ANO1 block; HEK293 TMEM16A/YFP-H148Q, iodide quench fluorescence; ionomycin added to raise cell calcium; inhibition, % at 10 µM; 2,300 compounds, 39% hits;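 active means mean duplicate percent inhibition, scaled so buffer wells are 0 and the reference blocker 100, over three buffer SD above buffer mean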
HEK293 Ca mobil: calcium mobilization in TMEM16A/YFP HEK293 cells, confirmation, counter-screen for TMEM16A inhibitor project. shares compounds with ANO1 block. Fluo4 calcium mobilization. calcium response (% of ionomycin), % at 10 µM. 2,300 compounds, 2% hits. AID 652231, 2013;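 active means duplicate-averaged calcium signal over 20% of the ionomycin maximum, relative to buffer baseline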;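 further: each well's signal is peak minus trough fluorescence divided by its pre-addition baseline; 0% = buffer wells and 100% = ionomycin wells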
YFP-HEK293 quench: iodide YFP quench changes in parental YFP-HEK293, counter-screen for TMEM16A inhibitor project, cell-based; shares compounds with ANO1 block; ionomycin; YFP ratio F(max-min)/F0 at 10 µM; 2,300 tested, under 10 active;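 active means yellow fluorescent protein signal ratio exceeding the buffer control mean by over 5 SD of those controls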;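 further: ratio is mean of duplicate wells from kinetic YFP trace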
ClC-1 rat inh: ClC-1 chloride channel inhibition, selectivity assay for TMEM16A inhibitor project, cell-based, voltage-dependent ClC-1. shares compounds with ANO1 block. CHO ClC-1-YFP, iodide influx fluorescence quench; iodide control reads 0, buffer control 100. ratio percent, % at 10 µM. 2,300 tested, under 10 active. AID 652236, 2013;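 active means duplicate-mean ratio percent above the mean of iodide-only control wells, which defines zero, plus 5 of their SD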;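 further: higher percent means stronger block of ClC-1 iodide influx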
Numbers without * were called inactive; i = inactive; nt = no result given. Shown are actives, neighbours in structure and some others; about 2.5% of the full set was active somewhere.

SMILES	PKA-R1A activ	TMEM16A act	CHT allo act	ANO1 block	CHT block	PKA-R2B act	TMEM16A reconf	HEK293 Ca mobil	YFP-HEK293 quench	ClC-1 rat inh
N#Cc1ccccc1OCC(=O)N1CCN(S(=O)(=O)c2ccc(Cl)cc2)CC1	1	i	nt	nt	nt	3	nt	nt	nt	nt
Oc1c(Br)cc(Cl)cc1C=Nc1ccc(N2CCOCC2)cc1	nt	i	i	i	i	nt	nt	nt	nt	nt
COc1ccc(/C=N/NC(=O)c2cccnc2)cc1COc1ccc([N+](=O)[O-])c(C)c1	nt	i	i	25*	i	nt	22%*	i	-1	-16
Clc1ccccc1CSC1=NCCCN1	-7	i	i	100*	i	-12	i	i	-1.1	-11
C=CCNC(=O)CN1C(=O)CSc2ccc(S(=O)(=O)N3CCOCC3)cc21	-2	nt	nt	nt	nt	10	nt	nt	nt	nt
CN1CCCC1CCNc1ccc2oc3ccccc3c(=O)c2c1 (configuration not stated)	nt	nt	i	i	i	nt	nt	nt	nt	nt
COc1ccccc1OCc1ccc(C(=O)NC(C)(C)C)o1	2	i	i	i	i	-4	nt	nt	nt	nt
CCOC(=O)c1nnn(-c2nonc2-n2cccc2)c1CN1CCCCC1	5	-6.9*	i	100*	i	0	i	i	-1.1	-14
O=S(=O)(c1ccccc1)N1CCN(c2ccnc3cc(Cl)ccc23)CC1	nt	i	i	100*	i	nt	i	i	-0.88	-5
COc1ccc(N/C(=C2\CCCC2=O)C2CCCCC2)cc1	-7	i	i	i	i	6	i	i	-1	-15
COc1ccc(NS(=O)(=O)c2ccc(-c3cnc(C4CC4)o3)cc2)cc1OC	1	i	i	25*	i	1	34%*	i	-1	-24
CCN(CC(=O)Nc1c(F)cccc1F)C(=O)CSCc1ccc(C)cc1	-7	nt	nt	nt	nt	4	nt	nt	nt	nt
Cc1ccc(-c2nc3cccnc3o2)cc1NC(=O)COc1ccc(C(C)(C)C)cc1	-21	i	i	25*	i	2	i	21%*	-1	-18
O=C(NCCCn1ccnc1)/C(=C/c1ccccc1)NC(=O)c1ccccc1	-1	i	i	i	i	-1	nt	nt	nt	nt
COc1cc(/C=C2\C(=N)N3N=C(S(C)(=O)=O)SC3=NC2=O)ccc1OS(=O)(=O)c1ccccc1	nt	nt	i	i	i	nt	nt	nt	nt	nt
O=C(Nc1nnc(SCC(=O)N2CCCC2)s1)C1CC(=O)N(c2ccccc2)C1 (configuration not stated)	-4	i	i	i	i	-4	nt	nt	nt	nt
O=C(NNC(=O)c1cc([N+](=O)[O-])ccc1Cl)c1cccnc1	-6	i	i	i	i	-6	nt	nt	nt	nt
COc1cccc(C(=O)NC2CCN(C(=O)N3CCCCC3)CC2)c1	-2	i	i	25*	i	-4	i	i	-1	-16
CCOC(=O)c1c(C)n(C)c2ccc(OCC(O)Cn3c(C)nc4ccccc43)cc12 (configuration not stated)	5	i	i	100*	i	10	i	i	-1.1	-10
CC(C)C(=O)N1CCN(c2ccccc2NC(=S)NC(=O)Cc2ccccc2)CC1	-5	i	i	i	i	5	nt	nt	nt	nt
Cc1ccc(/C=C2/C(=N)N3N=C(CC(=O)N4CCCC4)SC3=NC2=O)o1	-2	i	i	i	i	-10	nt	nt	nt	nt
CC(Oc1ccc(Cl)cc1)c1ccnn1S(=O)(=O)c1ccccc1 (configuration not stated)	-10	i	i	100*	i	5	32%*	i	-1.1	-12
COc1ccc2cc(C(=O)NCCCN3CCCC3=O)[nH]c2c1	-9	i	i	i	i	-5	nt	nt	nt	nt
CCOC(=O)c1ccc(Nc2nc(-c3cccnc3)nc3ccccc23)cc1	-24	i	i	25*	i	4	38%*	i	-1.2	-20
CCOC(=O)c1c(C)n(C)c2cc(Br)c(C)cc12	-18	i	i	i	i	-3	nt	nt	nt	nt
SMILES	PKA-R1A activ	TMEM16A act	CHT allo act	ANO1 block	CHT block	PKA-R2B act	TMEM16A reconf	HEK293 Ca mobil	YFP-HEK293 quench	ClC-1 rat inh
O=C(c1cnc(Cl)c(Cl)c1)N1CCC(Cc2ccccc2)CC1	4	i	i	i	i	-9	nt	nt	nt	nt
COc1cccc(NC(=S)N2CCN(S(=O)(=O)c3ccccc3)CC2)c1	-11	i	i	i	i	-13	nt	nt	nt	nt
CCOc1ccc(N(C)S(=O)(=O)c2cc(-c3cc(C)no3)ccc2CC)cc1	16	i	i	i	i	4	nt	nt	nt	nt
CCOC(=O)c1[nH]c(C)c(C(=O)Nc2ccc3c(c2)OCCO3)c1C	1	i	i	25*	i	-9	i	i	-0.98	-2
CCN(Cc1ccncc1)C(=O)c1cc(COc2ccc(F)cc2F)on1	-11	i	i	i	i	7	nt	nt	nt	nt
CCOC(=O)c1ccc(NC(=O)CCc2nc(-c3ccccc3Cl)no2)cc1	-8	i	i	100*	i	-4	38%*	i	-1.1	-28
Cc1cc(C)c(OCC(=O)Nc2ccccc2N2CCCCC2)c(C)c1	-1	i	i	i	i	-4	nt	nt	nt	nt
CC(C)OCCCn1c(=NC(=O)c2ccncc2)c(C#N)cc2c(=O)n3ccccc3nc21	-7	i	i	25*	i	-7	i	28%*	-1.1	-14
CCOC(=O)N1CCC(N(C(=O)Nc2ccc(Cl)c(Cl)c2)C(C)CC)CC1 (configuration not stated)	-6	i	i	25*	i	-5	i	i	-1.1	-11
